DT40 TDP1 CPT – growth inhibition of DT40 Tdp1-/-;hTDP1 cells with camptothecin (screen for TDP1 inhibitors); AID 686979; Potency, µM (top dose mostly 46.2 µM), inactives show at the top dose activity change, negative = growth inhibition, actives largely listed as inhibitors; chicken DT40 Tdp1-/-;hTDP1 cells + 20 nM CPT, ATP luminescence, 48 h; hit rate 12% among 420,000; also: potency is read from the fitted curve at half-maximal effect; nearly all actives have a fitted effect of over 55% in size
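Chicken DT40 Tdp1-/- cells complemented with human TDP1, 400 cells/well, exposed to compounds plus 20 nM camptothecin for at least 48 h at 37 C; viability read as ATP content by CellTiter-Glo luminescence.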
IL1B secr inh – inflammasome signaling inhibition, IL-1 beta readout. THP-1 LPS/ATP IL-1B secretion, AlphaLISA, 16 h; active compounds read low. activity change, % at 57.5 µM. AID 743279. hit rate 4.7% among 360,000; in the data active = activity change below about -50%; inconclusive = mostly about -30% to -49%
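Secreted IL-1B measured by AlphaLISA bead assay after 16 h compound exposure of THP-1 cells; compounds (final up to 57.5 uM) added 1 h before LPS (250 ng/mL) and ATP (1.25 mM) stimulation; lower signal means less secretion.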
HT1080-NT tox – kills 2HG-producing HT-1080-NT fibrosarcoma cells; HT-1080-NT fibrosarcoma viability, CellTiter-Glo ATP luminescence, 48 h; Potency, µM (series often up to 46.1 µM), without a hit: top-dose activity, negative = less viability, actives largely listed as cytotoxic; hit rate 1.6% among 360,000;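 also: NT is the 2HG producing partner of a matched IDH1 knockdown line; potency is read from the fitted curve at half-maximal effect; 0% = DMSO-treated cells and -100% = media-only wells without cells; nearly all actives have a fitted effect of over 55% in size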
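Toxicity toward the 2HG-producing NT line was scored as %Activity, normalised to DMSO and no-cell wells, from CellTiter-Glo luminescence after 48 hours' treatment.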
DT40 TDP1 no CPT – qHTS for Inhibitors of human tyrosyl-DNA phosphodiesterase 1 (TDP1): qHTS in cells in absence of CPT. DT40 Tdp1-/- hTDP1 cells, no CPT, ATP luminescence, 48 h. Potency, µM (series often up to 46.2 µM), without a hit: top-dose activity change, negative = growth inhibition, hits mostly inhibitors. hit rate 15% among 420,000. AID 686978, 2013; also: potency is read from the fitted curve at half-maximal effect; nearly all actives have a fitted effect of over 55% in size
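Chicken DT40 Tdp1-/- cells stably complemented with human TDP1 were seeded at 400 cells/well with DMSO in place of 20 nM camptothecin. After compound pinning, cells grew at least 48 hr at 37 °C; viability read by CellTiter-Glo luminescence.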
HT1080 IDH1KD tx – kills HT-1080 cells with IDH1 knockdown | Potency, µM (top dose mostly 46.1 µM), for inactives: at the highest dose activity, negative = toxicity, actives largely listed as cytotoxic | HT-1080 IDH1 knockdown viability, ATP luminescence, 48 h | hit rate 2% among 360,000 | AID 686971;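 also: potency is read from the fitted curve at half-maximal effect; 0% = DMSO wells and -100% = cell-free medium wells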
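Knockdown cells (IDH1KD HT-1080) received compounds 2 h after plating at 750 cells/well and were kept 48 h at 37 °C in 5% FBS RPMI. A CellTiter-Glo luminescence read gave % activity for curve fitting.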
* hit, by the source's call; ? = inconclusive; · = no result shown. The list is not random: actives were taken first. Their share in the collection is about 19%. Unless noted, calls follow the shape of the dose curve; as a rule, active = well fitted curve in the direction sought with a large enough effect; inconclusive = small, poorly fitted or top-dose-only effect, or another doubt; inactive = no such curve, though single readings can be large; an effect the other way counts as inactive or inconclusive. Unless noted, % is scaled to controls: 0 for no effect and ±100 for the full control effect.

SMILES | DT40 TDP1 CPT | IL1B secr inh | HT1080-NT tox | DT40 TDP1 no CPT | HT1080 IDH1KD tx
COC(=O)[C@@H](c1ccccc1)N(C)S(=O)(=O)c1cccc(S(=O)(=O)N(C)[C@@H](C(=O)OC)c2ccccc2)c1 | 5.8µM* | -11 | -6% | 3.7µM* | -3%
C(=N\Nc1nc2ccccc2[nH]1)/c1cccs1 | ? | -71* | -4% | ? | 0%
Cc1cccc(C(C)C)c1NC(=O)COC(=O)CCC(=O)N(CC(C)C)c1c(N)n(CC(C)C)c(=O)[nH]c1=O | -2% | 13 | 13% | -16% | 16%
N#C/C(=C\c1cccc(OCC(=O)O)c1)c1nc2ccccc2[nH]1 | 4% | 0 | -10% | 14% | 1%
COc1cc2c(c(OC)c1OC)C(c1ccc3c(c1)OCO3)CC(=O)O2 (configuration not stated) | 1% | 33 | -6% | -10% | 8%
C=CCn1c(O)c(N=O)c2ccccc21 | 1% | ? | 5% | 17% | -2%
Cc1cc(N2O[C@]34C=C[C@]25C[C@@H](O)CC[C@]5(C)C3CC[C@]2(C)[C@@H]([C@H](C)/C=C/[C@H](C)C(C)C)CC[C@H]24)no1 (some centres not stated) | 12µM* | 20 | -7% | 9.2µM* | 2%
Cc1ccc(NS(=O)(=O)c2ccc(Cl)c(NC(=S)NC(=O)C3CCCCC3)c2)cc1Cl | 23µM* | -77* | ? | ? | ?
CC(=O)Nc1cccc(NC(=O)CSc2cn(CC(=O)N3CCCCCC3)c3ccccc23)c1 | 18µM* | · | · | ? | ·
COC(=O)c1ccccc1NC(=O)c1ccc(COc2cc(C)cc(C)c2)o1 | ? | -3 | 25% | 23µM* | 25%
CC(C)C[C@@H](COCc1ccc(C(F)(F)F)cc1)N1CCN(C(=O)c2ccc(C(F)(F)F)cc2)CCC1=O | ? | -76* | ? | ? | ?
Oc1c(C(c2ccccc2)N2CCCCC2)ccc2ccccc12 (configuration not stated) | 18µM* | -7 | 4% | ? | 2%
NC(=O)CC(NC(=O)c1cccc(Br)c1)c1ccc(N2CCCCCC2)c([N+](=O)[O-])c1 (configuration not stated) | 5.8µM* | 6 | 6% | 6.5µM* | 2%
CCOc1ccccc1CN1CCC(CO)(CCOc2ccccc2)CC1 | 5% | -73* | -15% | -2% | -25%
CC(=O)c1cc(F)c(N2CCN(C(=O)COc3ccccc3F)CC2)cc1C | 21µM* | -9 | -2% | 16µM* | 0%
O=C1CCN(Cc2ccc(Cl)cc2Cl)C(=O)N1 | 10% | -2 | 0% | -3% | -9%
COc1c(C(O)CC(C)C)ccc2c1C(=O)OCc1cc(C)cc(O)c1O2 (configuration not stated) | ? | 1 | -4% | 18µM* | -15%
CC(=O)c1ccc(OCCCC(=O)Nc2ccc(S(=O)(=O)N3CCOCC3)cc2)cc1 | ? | 6 | -12% | ? | -13%
CC(C)N1CCc2c(sc(NC(=O)c3ccc4ccccc4c3)c2C(N)=O)C1 | 15µM* | -84* | ? | ? | ?
CC(=O)Nc1nc2ccc(S(=O)(=O)N3CCCCC3)cc2s1 | -12% | 35 | 10% | -8% | -2%
Cc1cccc(-c2cc3nc4c(c(NCc5ccco5)n3n2)CCCC4)c1 | ? | -98* | ? | ? | ?
Fc1ccc(/C=C/c2ccc3ccccc3n2)cc1 | 2.8µM* | · | · | 2.8µM* | ·
COc1ccc(N2CCN(C(=O)c3cccn4c(=O)c5ccccc5nc34)CC2)cc1 | -21% | 7 | -2% | -22% | -9%
COC(=O)CCC(=O)N1CCC(CCC(=O)NCc2ccc(F)cc2)CC1 | 5% | 10 | 7% | 7% | 1%
COc1ccc([N+](=O)[O-])cc1/C=N/NC(=O)/C(=C\c1cccs1)NC(=O)c1ccccc1 | ? | -18 | -8% | 21µM* | 1%
SMILES | DT40 TDP1 CPT | IL1B secr inh | HT1080-NT tox | DT40 TDP1 no CPT | HT1080 IDH1KD tx
Cc1c(C)c2c(c(C)c1O)CCC(C)(C(=O)O)O2 (configuration not stated) | -19% | 0 | -1% | -16% | 8%
Cc1cccc(N2CCN(C(=O)CN3C(=O)NC4(CCCCCC4)C3=O)CC2)c1C | ? | -12 | -23% | 21µM* | -13%
COc1ccc(C(C)(O)c2nc(-c3cccc(C(F)(F)F)c3)cs2)cc1 (configuration not stated) | 26µM* | 0 | ? | 18µM* | 0%
CC(NC(=O)COC(=O)c1ccc[nH]c1=O)c1ccccc1 (configuration not stated) | -7% | 9 | 4% | -16% | 11%
Cn1c(NCc2ccco2)nc2c1c(=O)n(Cc1ccc(Br)cc1)c(=O)n2C | ? | -11 | -23% | ? | -24%
CCCN1CCc2c(sc3nc(SC)n(-c4ccccc4)c(=O)c23)C1 | 6.5µM* | ? | 5% | 5.8µM* | -5%
Cc1ccc2c(c1)CO[C@]21O[C@H](CCO)C[C@H](O)[C@H]1O | -1% | 21 | 3% | 2% | -1%
CC1CCCCN1S(=O)(=O)c1ccc(C(=O)Nc2nnc(-c3ccccn3)o2)cc1 (configuration not stated) | -23% | 17 | -24% | ? | -13%
CCOc1ccc2nc(NCCCNC(=O)c3cc(OC)c(OC)c(OC)c3)c(C#N)cc2c1 | 13µM* | -6 | 3% | 16µM* | 10%
Cn1nccc1C(=O)Nc1cccc(S(=O)(=O)N2CCOCC2)c1 | 0% | 0 | 8% | 13% | -1%
Cc1ccsc1/C=N/NC(=O)c1cccc(S(=O)(=O)Nc2ccccc2Cl)c1 | -16% | 0 | -10% | -12% | -9%
Cc1ccc(NC(=O)Cn2c(=O)n(CCc3ccccc3)c(=O)c3c4c(sc32)CCCC4)cc1C | 8% | · | · | -3% | ·
N#C/C(=C(/O)c1ccc2c(c1)OCO2)c1nc2cc(C(F)(F)F)ccc2s1 | 10µM* | -54* | ? | 15µM* | ?
COc1ccc(CNc2nc3c(c(=O)n(Cc4ccc(Br)cc4)c(=O)n3C)n2C)cc1 | ? | 0 | ? | 21µM* | ?
Cc1cccc(C(=O)Nc2ccc(C(=O)OCc3cc(=O)n4nc(CC(C)C)sc4n3)cc2)c1 | -8% | · | · | ? | ·
CC(C)n1c(O)c(N=NC(=O)C2COc3ccccc3O2)c2ccccc21 (configuration not stated) | ? | -89* | -24% | ? | ?
CCOC(=O)[C@]12CCCC=C1N(Cc1ccc(Cl)cc1Cl)C(=O)[C@H](CC(=O)N1CCN(C(=O)c3ccco3)CC1)C2 | ? | -14 | -24% | 16µM* | ?
c1ccc(-c2csc(NC3=NCCCCC3)n2)cc1 | 13% | 0 | -18% | 8% | 21%
OCC1(Cc2cccc(F)c2)CCN(Cc2cccc3nccnc23)CC1 | -17% | ? | -16% | -27% | -22%
COc1ccc(C(=O)/C=C/c2ccc(OC)c(Cn3nnc4ccccc43)c2)cc1 | 18µM* | ? | -20% | 21µM* | -28%
CC(NCC(=O)NC(=O)NC1CCCC1)c1ccc(Cl)cc1Cl (configuration not stated) | -6% | ? | -1% | -14% | -1%

Source: PubChem BioAssay (National Center for Advancing Translational Sciences (NCATS))
